Data taken from PubChem BioAssay (NCI).
This is part of a sample that, as a whole, favours compounds with a hit. Of some 83,000 tested, about 20% had one in any assay.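 For each line, cells grew in 96-well plates with the test compound present at a single concentration for 48 hours.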 A number with no mark means an inactive call. Activity calls are given as the source filed them. Rule for the calls: active = growth percent below 10; inactive = the rest.

Legend:
Experiment in all cases: NCI-60 one-dose screen, 48 h (100 = growth as untreated, 0 = no growth, -100 = all killed)
Details in all cases: 10 µM unless noted
[1] = system: HCT-15 colon
[2] = system: HT29 colon
[3] = system: SNB-75 CNS
[4] = system: SNB-19 CNS
[5] = system: U251 CNS
[6] = system: PC-3 prostate
[7] = system: SK-MEL-5 melanoma
[8] = system: UACC-62 melanoma
[9] = system: LOX IMVI melanoma
[10] = system: SK-MEL-28 melanoma

Structure (SMILES)	growth [1]	growth [2]	growth [3]	growth [4]	growth [5]	growth [6]	growth [7]	growth [8]	growth [9]	growth [10]
Oc1ccc(N=Nc2nccs2)c(O)c1	28.6%	51.5%	92.7%	90.8%	41.1%	55.2%	87.9%	44.3%	40%	118%
Cn1cc(-c2noc(-c3cn(C)c4ncc(F)cc34)n2)c2cc(Cl)ccc21	65.8%	25.5%	-24.2% (active)	70.1%	19.4%	79.4%	87%	77.8%	52.5%	85.8%
Nc1cc(C(=O)O)[nH]c(=S)n1	101%	101%	91.4%	97.5%	95%	99.8%	98.8%	95.2%	100%	96.7%
O=C1CN(Cc2ccc(C(=O)NO)cc2)C(=O)[C@@H](Cc2ccccc2)N1	104%	113%	85.9%	98.5%	92.4%	97.9%	107%	99.2%	111%	105%
CCCCCCCCCCCCNC(=S)N/N=C/c1ccccc1O	56.9%	36.6%	81.1%	80.2%	78.4%	69.5%	88.8%	77.7%	60.5%	93.3%
COc1ccc2c3ccnc(C(F)(F)F)c3n(CCCCN)c2c1	62.9%	22.6%	49.2%	68%	46.4%	22.8%	70.7%	39.2%	32.3%	38.6%
O=c1[nH]c(CN2CCN(c3cccc(Cl)c3)CC2)nc2cc(Cl)ccc12	94.4%	106%	80.5%	91.3%	94.6%	90.6%	99.4%	93.8%	92.5%	102%
COC(=O)c1cc2c(=O)[nH]cc3c2c(n1)CCC3	113%	105%	104%	96.2%	103%	93.6%	104%	107%	104%	105%
CCn1cc(-c2ccnc(NCCNS(=O)(=O)c3cccc4ccccc34)c2)c(-c2cccc(O)c2)n1	96.7%	92.9%	107%	106%	53%	83.2%	95.8%	97.2%	111%	107%
Cc1c(Cn2cc(COc3ccc(Br)cc3)nn2)c(C)c(Cn2cc(COc3ccc(Br)cc3)nn2)c(C)c1Cn1cc(COc2ccc(Br)cc2)nn1	104%	92.4%	81.1%	89.7%	91.3%	87.9%	98.4%	76.9%	35%	94.1%
COC(=O)[C@]12CCC(C)(C)C[C@H]1C1=CC[C@@H]3[C@@]4(C)C/C(=C/c5cccnc5)C(=O)C(C)(C)[C@@H]4CC[C@@]3(C)[C@]1(C)CC2	0.973% [100 µM] (active)	-15.9% [100 µM] (active)	-59.8% [100 µM] (active)	-23.1% [100 µM] (active)	-38.2% [100 µM] (active)	-16.3% [100 µM] (active)	-93.9% [100 µM] (active)	-59.4% [100 µM] (active)	-89.5% [100 µM] (active)	-69.5% [100 µM] (active)
Cn1ncc2c(Nc3ccc(O)cc3)nc(Cl)nc21	97%	102%	95%	106%	99.3%	119%	100%	82.6%	95.7%	114%
C#C[C@]1(O)CC[C@H]2[C@@H]3CC=C4c5nc(Nc6ncccn6)sc5CC[C@]4(C)[C@H]3CC[C@@]21C	33.1%	55.4%	-7.12% (active)	64.8%	21.9%	32.1%	68.1%	1.81% (active)	26.9%	-41.4% (active)
CCOC(=O)/C(C#N)=C(\C)CCc1ccccc1	87.7%	98.6%	52.3%	104%	96.4%	92.7%	98.4%	110%	96.9%	97.7%
C[N+](C)(C)c1ncnc2[n-]cnc12	104%	104%	82.1%	91.2%	91.6%	92%	90.1%	83.2%	75.5%	94.6%
CCCCNC(=O)NS(=O)(=O)Cc1ccccc1	109%	114%	95.3%	114%	96.4%	102%	107%	104%	107%	108%
CC(C)CCNCC(C)(C)O	99.1%	103%	90.3%	109%	104%	98.6%	113%	111%	101%	122%
COc1cc(/C=C/C(=O)/C=C/c2ccc(-n3ccnc3)cc2)ccc1O	82.2%	3.46% (active)	62.3%	76.9%	-0.424% (active)	62.4%	74%	85.2%	-44% (active)	86.7%
CC(C)CCSC1=CC(=O)c2ccccc2C1=O	72%	97%	7.99% (active)	92.3%	86.3%	37.8%	67.8%	74%	38%	27.2%
COc1cc(NCc2cn(-c3ccc(C(=O)O)cc3)nc2-c2ccc(C(=O)O)cc2)cc(OC)c1OC	106%	106%	77.8%	97.4%	92.2%	96.9%	95.2%	94.4%	95.9%	103%
N#Cc1ccc(-c2ccc(COc3ccc(CC4SC(=O)NC4=O)cc3)cc2)cc1 (stereo not given)	63.6%	103%	67.8%	63.3%	63%	54.4%	-18.3% (active)	51.4%	48.5%	79%
O=C(NCCCNC(=O)OCc1ccc2c(Br)cc(Br)c(O)c2n1)OCc1ccc2c(Br)cc(Br)c(O)c2n1	-34.4% (active)	-73% (active)	-87.6% (active)	44.6%	-70.4% (active)	-25.5% (active)	-77.7% (active)	-87.1% (active)	-92% (active)	-75.9% (active)
C=CCCCCCCCCC(=O)OC(C)C	99.1%	98.6%	103%	105%	96.1%	99.7%	95.9%	105%	100%	104%
Nc1ccc(NC(=O)c2ccccc2)c2c1C(=O)c1ccccc1C2=O	99%	104%	76%	102%	105%	87.2%	94.2%	101%	109%	113%
C=C(C)[C@@H]1CC[C@]2(C(=O)NCCCCCCN(CCCN)CCCN)CC[C@]3(C)[C@H](CC[C@@H]4[C@@]5(C)CC[C@H](OCCCN)C(C)(C)[C@@H]5CC[C@]43C)[C@@H]12	81.8% [100 µM]	4.21% [100 µM] (active)	84.5% [100 µM]	80.8% [100 µM]	-39.4% [100 µM] (active)	60.9% [100 µM]	85.9% [100 µM]	120% [100 µM]	5.71% [100 µM] (active)	101% [100 µM]
